Most compounds without a hit are left out; they make up all but 4% or so of the library.
VHR inh abs: VHR1 phosphatase inhibitors, primary screen, biochemical, absorbance, uHTS; recombinant VHR phosphatase, pNPP absorbance; inhibition, % at 13.3 µM; 290,000 tested, 0.52% active; AID 1654, 2009; in the data active = inhibition above about 50%
Target sequence (P51452 whole entry, looked up): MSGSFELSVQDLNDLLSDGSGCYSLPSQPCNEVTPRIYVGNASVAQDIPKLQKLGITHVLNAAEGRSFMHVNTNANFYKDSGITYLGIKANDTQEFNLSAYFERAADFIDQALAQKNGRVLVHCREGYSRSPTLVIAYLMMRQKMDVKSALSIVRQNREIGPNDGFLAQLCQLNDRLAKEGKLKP
Bead autofluor: flagged as autofluorescent in microsphere protease counterscreen | compound autofluorescence counterscreen, microsphere flow cytometry; active compounds read high | AID 624483 | 360,000 tested, 3.1% active | fluorescence intensity (no concentration beside the values); in the data active = fluorescence intensity above about 16000; inconclusive = no clear call, values can overlap the other calls
Anthrax LF prot: Bacillus anthracis LF protease inhibitors, primary screen, biochemical, multiplex microsphere, MLPCN library | Lethal factor (Bacillus anthracis), P15917 | multiplex microsphere protease cleavage assay | inhibition, % at 10 µM | 360,000 tested, 0.12% active; also: plate controls were buffer without enzyme for full effect and enzyme alone for no effect
MazF activator: activators of E. coli MazEF toxin-antitoxin RNase, primary screen, biochemical, fluorescence, uHTS; 350,000 tested, 0.32% active; AID 504720, 2011; Endoribonuclease toxin MazF (Escherichia coli (strain K12)), P0AE70; activation, % at 20 µM; FAM/BHQ RNA-DNA oligo cleavage fluorescence, 5 h; in the data active = activation above about 50%
Target sequence (P0AE70 whole entry, looked up): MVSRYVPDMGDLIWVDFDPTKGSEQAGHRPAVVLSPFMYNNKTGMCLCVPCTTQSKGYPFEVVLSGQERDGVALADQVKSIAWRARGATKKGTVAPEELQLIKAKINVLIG
BoNT F protease: BoNT/F light chain protease inhibitors, primary screen, biochemical, flow cytometry, MLPCN library; Botulinum neurotoxin type F light chain protease (Clostridium botulinum); Multiplex microsphere protease cleavage assay; inhibition, % at 10 µM; 360,000 tested, 0.22% active; AID 588497, 2011; in the data active = inhibition above about 35%, passing the limit was not always enough; inconclusive = no clear call, values can overlap the other calls; also: plate controls were buffer without enzyme for full effect and enzyme alone for no effect
BoNT A protease: BoNT/A light chain protease inhibitors, primary screen, biochemical, flow cytometry, MLPCN library; inhibition, % at 10 µM; 360,000 tested, 0.17% active; AID 588499, 2011; multiplex microsphere protease substrate cleavage; also: plate controls were buffer without enzyme for full effect and enzyme alone for no effect
Active calls of the source: *; u = inconclusive; x = no result given. Rule as the data show it, unless noted: active = inhibition above about 30%; inconclusive = no clear call, values can overlap the other calls; inactive = below that.

SMILES | VHR inh abs | Bead autofluor | Anthrax LF prot | MazF activator | BoNT F protease | BoNT A protease
Cc1sc2nc(CSCC(=O)Nc3ccc(C(=O)N(C)C)cc3)[nH]c(=O)c2c1C | x | x | x | 5.6 | x | x
CC(C)C(=O)Nc1ccc(C(=O)c2ccccc2)cc1 | 20.4 | 19934* | -0.2 | -3.1 | -0.5 | -0.7
COc1ccccc1-c1nc(-c2ccc(Br)o2)no1 | -17.1 | 5725 | -6.5 | 10.1 | 1.7 | -0.4
CCCCC(=O)Nc1ncc([N+](=O)[O-])s1 | 28.6 | 4340 | -0.7 | 7.3 | 0.9 | 0.0
Fc1ccccc1N1CCN(Cc2ccc3c(c2)OCO3)CC1 | 2.8 | 21279* | 0.3 | 4.6 | 3.3 | 3.5
Cc1nc2ncccn2c1-c1csc(Nc2ccccc2)n1 | 8.4 | 2512 | 0.5 | 1.2 | 37.7* | 3.7
COCC(C)n1c(C)cc(C(=O)Cn2nc(C(=O)O)c3ccccc3c2=O)c1C (stereo not drawn) | 1.8 | 4652 | 3.0 | 3.0 | 2.3 | 0.4
CCc1nc2sc3c(c2c(=O)n1N)CCC3 | 21.4 | 3598 | -3.6 | 2.3 | -25.6 | -0.4
COC(=O)c1cccc(NC(=O)/C(=C\c2ccccc2)NC(=O)c2ccccc2Cl)c1 | 4.6 | 9655 | -5.4 | -1.8 | -0.7 | -0.5
O=C1CCC(C(=O)OCC(=O)N2N=C3/C(=C/c4ccccc4)CCCC3C2c2ccccc2)N1 (stereo not drawn) | 6.5 | 20500* | -0.4 | 1.5 | -1.3 | u
FC(F)C(F)(F)C1=CC(c2cccs2)=NCCN1 | 7.2 | 4805 | 0.7 | 2.3 | -9.8 | -0.5
COc1cc2c(cc1OC)C(C)N(S(=O)(=O)c1ccc(C)cc1)CC2 (stereo not drawn) | 13.3 | 3602 | 3.5 | 3.6 | -3.7 | 0.1
Cc1nnc(SCc2ccc3c(c2)OCO3)s1 | -19.0 | 21079* | -8.0 | -1.0 | 3.2 | 2.8
CCN(C(=O)c1cc(Cl)ccc1OC)c1ccccc1C | 4.4 | x | x | 5.2 | x | x
COc1cccc(-c2cc(C(=O)NCc3ccco3)no2)c1 | -10.2 | 24153* | -3.2 | -2.6 | -4.6 | -2.8
Cc1nnc(C)n1/N=C/c1ccc(C(=O)O)cc1 | -18.0 | 22576* | 2.8 | 4.3 | 0.8 | 0.2
CCc1nc2c(OCc3cccc(Cl)c3)cccn2c1N(C)C(=O)c1ccco1 | x | 4356 | -5.1 | x | -8.4 | -0.4
Cc1nnc(SCC(=O)Nc2nccs2)s1 | 35.8 | 20118* | -3.0 | 6.4 | -2.0 | 0.2
O=C(O)c1ccc(CSc2nc3c(c(=O)[nH]2)CCC3)cc1 | x | 3724 | -4.1 | x | -1.4 | -0.3
NC(=O)[C@@H]1CCCN1Cc1c(C(=O)N2CCN(C3CCCCC3)CC2)nc2ccccn12 | 18.8 | 4899 | -0.3 | 2.3 | -3.7 | -0.6
Cc1cc(C)cc(OCC(=O)NC2=NCCS2)c1 | -4.0 | 4639 | -1.3 | 0.5 | -9.5 | 0.1
COc1ccccc1N1C(=O)[C@@H]2C(C(=O)CN3C(=O)c4ccccc4C3=O)=NN[C@@H]2C1=O | 9.3 | 6548 | 3.5 | 0.5 | -1.3 | 0.9
COc1ccc(-c2cc(C(F)(F)F)n3nc(N)nc3n2)cc1 | 18.6 | 23917* | -0.4 | -5.9 | -0.9 | -1.1
O=C(CN1CCN(c2ccccc2O)CC1)NC(=O)NCc1ccco1 | 16.9 | 2032 | 1.2 | 4.1 | -3.6 | -1.0
Cc1nc(NC(=O)c2cc(-n3cnnc3)ccc2Cl)ccc1Br | 8.7 | 21255* | 0.0 | 3.8 | -5.4 | -5.2
SMILES | VHR inh abs | Bead autofluor | Anthrax LF prot | MazF activator | BoNT F protease | BoNT A protease
COc1cc(Cl)ccc1OCc1cc(C(=O)N2C[C@H]3CC[C@H]2C3)no1 | 53.3* | 8208 | -1.3 | 1.1 | -20.4 | -8.0
CCCCCCc1cc2cc(-c3nnc(-c4ccccc4OC)o3)c(=O)oc2cc1O | 2.6 | 22218* | 4.2 | -163.8 | 0.5 | u
COc1ccc(C(=O)N/C(=C/c2cccs2)C(=O)NCCCn2ccnc2)cc1OC | 52.7* | 20263* | 0.1 | -1.9 | 0.3 | 0.8
Cc1cc(C(=O)NCc2ccco2)no1 | 25.4 | 22251* | -0.7 | -7.4 | 4.4 | 2.9
OC(COc1ccc(Cl)cc1)CN1CCN(c2ccccn2)CC1 (stereo not drawn) | x | 4034 | 4.6 | 2.9 | u | -0.9
O=C(NCc1ccco1)c1noc2c1CCCC2 | -7.1 | 11017 | -0.5 | -0.5 | 1.9 | 0.2
CC(C)NC(=O)NC(=O)CSc1nnc(COc2ccccc2Cl)o1 | -3.7 | 2383 | -0.7 | 0.2 | -2.3 | -0.1
COc1ccc(/C=N/Nc2ncc(Br)cn2)c(OC)c1 | 87.8* | 4819 | 1.5 | -4.8 | -4.0 | -0.3
CCC(NS(=O)(=O)c1ccc(C)cc1)C(=O)N1CCN(c2ccccn2)CC1 (stereo not drawn) | 50.0* | 6079 | 3.7 | 3.6 | -3.0 | -0.3
COc1ccc(NC(=O)c2noc3c2CCC3)cc1 | 18.8 | 6488 | 8.1 | 6.0 | -0.4 | -0.3
CC(C)COc1ccc(CNC(=S)N/N=C/c2ccc([N+](=O)[O-])cc2)cc1 | 5.7 | u | -4.1 | -8.6 | -1.5 | -0.7
C(=N\Nc1nc2ccccc2[nH]1)/c1ccccc1 | 21.7 | 3861 | -3.0 | -3.5 | -10.7 | -0.3
Cc1ccc(-c2nnc(SCC(=O)NNC(=O)COc3cccc(C)c3)n2C)cc1 | -10.7 | 22497* | 2.2 | 3.3 | 0.6 | 0.4
CC/C(O)=C(\C#N)c1nnc2n1CCCCC2 | 39.1 | 20206* | 0.1 | 7.5 | 1.1 | 1.3
Clc1ccc(/C=C/c2nc3ccccc3[nH]2)cc1 | 24.7 | u | -22.6 | 67.5* | -5.3 | 2.4
O=C(O)CCCC(=O)Nc1ccc(Br)cc1 | 7.6 | 23089* | -1.0 | -2.1 | 0.1 | 0.2
O=C(COC(=O)Cn1cnc2ccccc2c1=O)Nc1ccc(Cl)c(C(F)(F)F)c1 | -0.1 | 2207 | -0.7 | 0.7 | 0.2 | 0.1
COC(=O)c1cc(F)c(-n2cncn2)c(F)c1 | 6.0 | 16245* | 2.2 | -2.2 | -3.1 | u
Cc1ccc(NC(=O)CS(=O)CC(=O)N(CC(=O)NC2CCCC2)c2ccc3c(c2)OCCO3)cc1 (stereo not drawn) | 12.9 | 3431 | 0.2 | 10.3 | 0.0 | -0.5
COc1ccc(N2C(=O)CC(N3CCC(c4nc5ccccc5[nH]4)CC3)C2=O)cc1 (stereo not drawn) | 19.6 | 22767* | -1.6 | 6.8 | -2.8 | u
COc1ccc(-n2nc(C(=O)NCC(=O)NCc3ccccc3OC)c3ccccc3c2=O)cc1 | 35.6 | 3604 | 2.8 | 6.8 | -21.7 | -7.5
CC(C(=O)Nc1ccc(Cl)cc1)c1ncc(C(F)(F)F)cc1Cl (stereo not drawn) | -7.3 | 20389* | -0.7 | -10.5 | -2.2 | 0.7

Screens from PubChem BioAssay.
